According to PubChem BioAssay (NCATS):
“And” between values parts separate entries of the source, which are not always exact repeats. Equal entries are not always repeated. Results filed as inconclusive are left out. The source made the active and inactive calls. Unless noted, calls follow the shape of the dose curve; as a rule, active = well fitted curve in the direction sought with a large enough effect; inconclusive = small, poorly fitted or top-dose-only effect, or another doubt; inactive = no such curve, though single readings can be large; an effect the other way counts as inactive or inconclusive.

What was measured:
[1] = Cell Viability - HUV-EC-C (AID 542);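 also: cells exposed to compound for 40 hours; % is scaled to controls: 0 for no effect and ±100 for the full control effect; nearly all actives have a fitted effect of over 35% in size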
How it was run: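 Concentration-dependent ATP loss in HUV-EC-C cells is the measure. Exposure lasts 40 hr at 37 °C; luminescence follows CellTiter-Glo addition, and Hill fits give AC50.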

[2] = Cell Viability - Mesenchymal (AID 546); settings: mesenchymal cells viability, qHTS; activity change, negative = cytotoxicity: at 91.7 µM (top of the series);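 also: cells exposed to compound for 40 hours before reading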
How it was run: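 In this qHTS cytotoxicity format, glomerulus-derived human mesenchymal kidney cells received compound for 40 hr, then luciferase-based ATP quantitation. Concentration-response data were fitted with the Hill equation.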

[3] = Cellular Toxicity (caspase-3) Jurkat (AID 655); settings: Jurkat caspase-3 activation, luminescence; caspase-3 activation: at 92.2 µM (top of the series), DMSO = 0%, tamoxifen = 100%;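 also: cells exposed to compound for 16 h at 37 °C before reading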
How it was run: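 qHTS in human Jurkat T-cell leukemia line: 16 hr compound treatment at 37 °C, caspase-3/7 activity measured by Caspase-Glo luminescence. AC50 derived from Hill equation.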

[4] = Cellular Toxicity (caspase-3) HUV-EC-C (AID 656)
How it was run: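 Concentration-dependent caspase 3/7 induction was assessed in HUV-EC-C cells exposed for 16 hours. Data scaled between DMSO and tamoxifen (100 uM) controls.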

[5] = Cellular Toxicity (caspase-3) SHSY5Y (AID 657)
How it was run: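 Readout: caspase-cleaved peptide-aminoluciferin substrate driving luciferase light in SH-SY5Y neuroblastoma cells after 16 h treatment. Response normalized to DMSO and 10 uM staurosporine controls.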

[6] = Cellular Toxicity (caspase-3) MRC-5 (AID 659);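 also: 0% = DMSO basal and 100% = 10 µM staurosporine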
How it was run: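 Apoptosis readout in MRC-5 cells: luciferase light generated after caspase 3/7 cleaves a peptide-aminoluciferin substrate, measured post 16 hr compound incubation at 37 °C.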

[7] = Cellular Toxicity (caspase-3) Mesangial (AID 660);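 also: combined caspase 3 and 7 activity read by Caspase-Glo luminescence; cells exposed to compound for 16 h before the caspase read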
How it was run: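 AC50 values come from Hill-equation fits of caspase 3/7 activation, measured as Caspase-Glo luminescence in human glomerular mesangial cells exposed to compound for 16 h at 37 °C; 100% set by 100 uM tamoxifen.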

[8] = Cellular Toxicity (caspase-3) SK-N-SH (AID 661);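 also: 0% = DMSO basal and 100% = 10 µM staurosporine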
How it was run: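 Apoptosis readout in SK-N-SH neuroblastoma: Caspase-Glo 3/7 luminescence following 16 hr treatment in complete culture medium. Normalization used DMSO and 10 uM staurosporine controls.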

[9] = Cellular Toxicity (caspase-3) N2a (AID 665);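 also: compound exposure lasted 16 h at 37 °C before readout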
How it was run: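 Concentration-response qHTS: compound-induced caspase-3/7 luminescence in N2a cells (16 h, 37 °C), relative to DMSO and 10 uM staurosporine controls; AC50 obtained using the standard Hill equation.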

[10] = Cellular Toxicity (caspase-3) NIH 3T3 (AID 666);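 also: 0% = DMSO basal and 100% = 100 µM tamoxifen stimulation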
How it was run: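 Activity: caspase-3/7 induction, NIH 3T3 cells, 16 hr treatment at 37°C, luminescent Caspase-Glo detection; AC50 via Hill equation.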

[11] = Cellular Toxicity (caspase-3) Renal Proximal Tubule (AID 667); settings: Potency: caspase-3 activation;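 also: cells exposed to compound for 16 hours at 37 °C before detection; 0% = DMSO basal and 100% = 10 µM staurosporine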
How it was run: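 Caspase-Glo 3/7 read-out, rat primary kidney proximal tubule cells. Compound exposure 16 h, 37 °C; detection after 1 h at RT. Activity scaled to DMSO and 10 uM staurosporine.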

[12] = Cell Viability - LYMP1-002 - Assay at 16 hr (AID 948);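 also: 0% = DMSO alone and full effect = 92 µM tetraoctylammonium bromide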
How it was run: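 In this qHTS, lymphoblastoid LYMP1-002 cells (human) receive compounds for 16 hr at 37 C. Viability is taken from CellTiter-Glo ATP luminescence, and AC50 derives from standard Hill fits.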

[13] = MultiTox-Fluor Cytotoxicity Assay - LYMP1-003 - Dead Cells (AID 961); also: nearly all actives have a fitted effect of over 70% in size; also: potency is read from the fitted curve at half-maximal effect
How it was run: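 Dead-cell protease release, detected as bis-AAF-R110 fluorescence at 485/520 nm, was measured in LYMP1-003 cells after 16 h compound treatment at 37 C. AC50 values came from Hill-modeled qHTS curves normalized to DMSO (0%) and 15 uM tetraoctylammonium bromide (100%).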

[14] = Cell Viability - LYMP1-003 - Assay at 24 hr (AID 963);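 also: plate controls were DMSO only for no effect and tetraoctylammonium bromide positive control for full effect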
How it was run: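 The lymphoblastoid line was treated with titrated compounds for 24 hours, and viable cell number estimated from luciferase-based ATP luminescence.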

[15] = Cell Viability - LYMP2-003 (AID 965);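 also: cells exposed to compounds for 24 h before reading; nearly all actives have a fitted effect of over 50% in size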; also: potency is read from the fitted curve at half-maximal effect;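 as to activity change, negative = cytotoxicity: 0% = DMSO only and full effect = 92 µM tetraoctylammonium bromide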
How it was run: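 qHTS, human lymphoblastoid line, 2500 cells/well, complete medium. 24 h drug, 37 C. ATP-based luminescent readout; Hill-fit AC50.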

[16] = Cell Viability - LYMP2-026 (AID 989);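 also: cells exposed to compound for 24 h at 37 °C; % is scaled to controls: 0 for no effect and ±100 for the full control effect; nearly all actives have a fitted effect of over 50% in size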
How it was run: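 Acute toxicity screen in complete culture medium, with 24 hr compound exposure at 37 C. Viability read as cellular ATP via luciferase reaction, with tetraoctylammonium bromide (6.4pM to 92 uM) as positive control.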

[17] = Cell Viability - LYMP1-002 - Assay at 24 hr (AID 993); also: % is scaled to controls: 0 for no effect and ±100 for the full control effect
How it was run: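 Viability was judged from intracellular ATP using a luciferase read-out, following a 24-hour compound incubation at 37 C of lymphoblastoid cells seeded at 2500 per well. Concentration-response data were fitted to the Hill equation for AC50.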

[18] = qHTS Assay for Identification of Small Molecule Inducers of Hypoxia Response (AID 2120; active = well fitted curve in the direction sought with a large enough effect in the signal ratio, with a control signal flat, not every such curve was filed as active; the % refers to the signal ratio; also: 0% is about no effect)
How it was run: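 HRE-bla ME-180, 2500 cells/well, 0.5% dialyzed FBS medium; cpd titration, 17 h 37 degrees C; CCF4 2.5 h RT; Ex 405, Em 460/530 ratio -> %Activity, AC50.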

[19] = molecular target: Peroxisome proliferator-activated receptor alpha (Homo sapiens) (UniProt Q07869); experiment: qHTS assay for small molecule agonists of the peroxisome proliferator-activated receptor alpha (PPARalpha) signaling pathway (AID 651778); settings: PathHunter PPARalpha complementation, chemiluminescence, 6 h; max response: active compounds read high; also: % of control where 0% means no effect
How it was run: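 Cells plated at 2,000/well and held overnight at 37 C, 5% CO2, then compound added by pin tool for 6 hr; after PathHunter detection reagent and 60 min at room temperature, chemiluminescence from enzyme complementation was read.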

[20] = qHTS assay for cell viability of the p53RE-bla HCT-116 cell line (AID 743292); also: % is scaled to controls: 0 for no effect and ±100 for the full control effect; nearly all actives have a fitted effect of over 55% in size
How it was run: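 ATP-based luminescent viability (CellTiter-Glo, 30 min RT) after 16 h compound treatment at 37 C of p53RE-bla HCT-116 cells, seeded at 4,000 cells/well and rested 5 h before dosing.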

Sequence of Peroxisome proliferator-activated receptor alpha (Homo sapiens) (Q07869 whole entry, looked up): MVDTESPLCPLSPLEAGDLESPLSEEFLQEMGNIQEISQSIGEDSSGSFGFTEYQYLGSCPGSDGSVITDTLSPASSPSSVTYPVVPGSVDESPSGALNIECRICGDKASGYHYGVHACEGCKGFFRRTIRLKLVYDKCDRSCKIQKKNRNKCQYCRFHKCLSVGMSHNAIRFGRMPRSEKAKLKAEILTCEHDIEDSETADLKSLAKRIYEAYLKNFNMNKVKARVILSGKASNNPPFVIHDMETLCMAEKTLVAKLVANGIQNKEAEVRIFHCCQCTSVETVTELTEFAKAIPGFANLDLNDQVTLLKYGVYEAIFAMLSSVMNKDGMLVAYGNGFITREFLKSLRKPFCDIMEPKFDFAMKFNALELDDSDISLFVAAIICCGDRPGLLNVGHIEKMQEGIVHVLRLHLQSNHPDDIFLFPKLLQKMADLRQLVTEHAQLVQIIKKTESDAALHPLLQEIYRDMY

Cc1ccc(O)c(N)c1
inactive: Potency [1] | Potency [2] | Potency [3] | Potency [4] | Potency [5] | outcome [6] | outcome [7] | outcome [8] | outcome [9] | outcome [10] | Potency [11] | Potency [12] | Potency [13] | Potency [14] | Potency [16] | Potency [17] | Potency [18] | max response [19] -1.19% | Potency [20]
active: Potency [15] 79.4 µM

O=[N+]([O-])c1cc(Cl)c(Cl)c(Cl)c1Cl
active: Potency [13] 50.1 µM
inactive: Potency [1] | Potency [2] | Potency [3] | Potency [4] | Potency [5] | outcome [6] | outcome [7] | outcome [8] | outcome [9] | Potency [11] | Potency [12] | Potency [14] | Potency [15] | Potency [16] | Potency [17] | Potency [18] | max response [19] -1.46% | Potency [20]

NC(=O)Nc1nc2ccccc2[nH]1
inactive: Potency [1] | Potency [2] | Potency [3] | Potency [4] | Potency [5] | outcome [6] | outcome [7] | outcome [8] | outcome [9] | outcome [10] | Potency [11] | Potency [12] | Potency [13] | Potency [14] | Potency [15] | Potency [16] | Potency [17] | Potency [18] | max response [19] -2.7% | Potency [20]

O=[N+]([O-])c1ccc(F)cc1F
inactive: Potency [1] | Potency [2] | Potency [3] | Potency [4] | Potency [5] | outcome [6] | outcome [7] | outcome [8] | outcome [9] | outcome [10] | Potency [11] | Potency [12] | Potency [13] | Potency [14] | Potency [15] | Potency [16] | Potency [17] | Potency [18] | max response [19] -5.98% | Potency [20]

Clc1nc2ccccc2nc1Cl
inactive: Potency [1] | Potency [2] | Potency [3] | Potency [4] | Potency [5] | outcome [6] | outcome [7] | outcome [8] | outcome [9] | outcome [10] | Potency [11] | Potency [12] | Potency [13] | Potency [14] | Potency [15] | Potency [16] | Potency [17] | Potency [18] | max response [19] 0.306% | Potency [20]

Oc1ccc(O)c2c(O)cccc12
inactive: Potency [1] | Potency [2] | Potency [4] | Potency [5] | outcome [6] | outcome [7] | outcome [8] | outcome [9] | outcome [10] | Potency [11] | Potency [12] | Potency [13] | Potency [14] | Potency [17] | Potency [18] | max response [19] 5.73% | Potency [20]

CC(C)S
inactive: Potency [1] | Potency [2] | Potency [3] | Potency [4] | Potency [5] | outcome [6] | outcome [7] | outcome [8] | outcome [9] | outcome [10] | Potency [11] | Potency [12] | Potency [13] | Potency [14] | Potency [15] | Potency [16] | Potency [17] | Potency [18] | max response [19] -0.0008% | Potency [20]

O=C(O)c1ccc([N+](=O)[O-])cc1
active: caspase-3 activation [3] 85.2%
inactive: Potency [1] | Potency [2] | Potency [4] | Potency [5] | outcome [6] | outcome [7] | outcome [8] | outcome [9] | outcome [10] | Potency [11] | Potency [12] | Potency [13] | Potency [14] | Potency [15] | Potency [16] | Potency [17] | Potency [18] | max response [19] -2.26% and 0.632% | Potency [20]

NC(=O)c1ccc([N+](=O)[O-])cc1
inactive: Potency [1] | Potency [2] | Potency [3] | Potency [4] | Potency [5] | outcome [6] | outcome [7] | outcome [8] | outcome [9] | outcome [10] | Potency [11] | Potency [12] | Potency [13] | Potency [14] | Potency [15] | Potency [16] | Potency [17] | Potency [18] | max response [19] -2.18% | Potency [20]

CC(=O)CC(=O)Nc1ccccc1
inactive: Potency [1] | Potency [2] | Potency [3] | Potency [4] | Potency [5] | outcome [6] | outcome [7] | outcome [8] | outcome [9] | outcome [10] | Potency [11] | Potency [12] | Potency [13] | Potency [14] | Potency [15] | Potency [16] | Potency [17] | Potency [18] | max response [19] 0.169% and 0.0126% | Potency [20]

Cc1ccc(N)cc1[N+](=O)[O-]
inactive: Potency [1] | Potency [2] | Potency [3] | Potency [4] | Potency [5] | outcome [6] | outcome [7] | outcome [8] | outcome [9] | outcome [10] | Potency [11] | Potency [12] | Potency [13] | Potency [14] | Potency [15] | Potency [16] | Potency [17] | Potency [18] | max response [19] -0.223% | Potency [20]
